Reference: PubChem BioAssay
Entries with a potency or affinity are not part of this list. Results filed as inconclusive are left out. The source made the active and inactive calls. Unless noted, the rule behind the calls is not given here.

Legend:
[1] = cytotoxicity in PAX8-dependent RMG-1 cells, dose response, cell-based, cherry-pick (AID 687029;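 active = signal drop whose fitted half-maximal concentration is at most twice the top valid dose, in every test run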;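 note: cells exposed to compound for 96 hours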)
[2] = cytotoxicity in IOSE-T80 ovarian epithelial cells, dose response, selectivity assay for PAX8 inhibitor project, cell-based, cherry-pick (AID 687032;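 active = fitted half-maximal concentration for viability loss no higher than twice the top valid dose, in every repeat run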;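 note: cells exposed to compound for 96 h before reading; 0% = neutral control wells and -100% = 2 µM mitoxantrone kill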)
[3] = IOSE-T80 ovarian epithelial cell cytotoxicity, dose response, cytotoxicity control for PAX8 inhibitor project, plate reader, dry powder samples (AID 743045);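 note: 0% = neutral control median and -100% = positive control median; more negative values mean more cell killing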
[4] = A2780 ovarian cancer cell cytotoxicity, dose response, cytotoxicity control, plate reader, dry powder samples (AID 743046);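 note: 0% = neutral control wells and -100% = cytotoxic reference compound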
[5] = cytotoxicity in OVCAR8 ovarian cancer cells, dose response, PAX8 project, cell-based, plate reader, dry powder samples (AID 743197)
[6] = IGROV1 ovarian cancer cell cytotoxicity, dose response, PAX8 inhibitor project, plate reader, dry powder samples (AID 743043);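 note: more negative means fewer viable cells or more cytotoxicity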
[7] = non-specific cell cytotoxicity, dose response, cytotoxicity control for PAX8 inhibitor project, plate reader, dry powder samples (AID 743021)
[8] = NIH:OVCAR-3 ovarian cancer cell cytotoxicity, dose response, PAX8 inhibitor project, plate reader, dry powder samples (AID 743044); details: max activity: at 35 µM, active compounds read low unless noted
[9] = A549 cell cytotoxicity, dose response, cytotoxicity control, plate reader, cherry-pick, antagonist series (AID 743412);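 note: 0% = neutral control wells and -100% = positive control wells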
[10] = HepG2 cell cytotoxicity, dose response, cytotoxicity control, plate reader, cherry-pick, antagonist series (AID 743416);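 note: 0% = neutral control wells and -100% = positive control wells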
[11] = inhibitors of CMV-promoter luciferase reporter, dose response, counter-screen for Pax8 inhibitor project, cell-based, HEK293, luminescence, dry powder (AID 743020;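 active = signal-lowering compounds whose fitted half-maximal concentration is at or below twice the top tested dose in every run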;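 note: HEK293 cells stably expressing the CMV luciferase reporter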)

C[C@@H]1CCCCO[C@H](CN(C)Cc2ccc(Cl)c(Cl)c2)[C@@H](C)CN([C@@H](C)CO)C(=O)c2cc(NS(=O)(=O)c3ccccc3)ccc2O1
inactive: outcome [1] | outcome [2] | outcome [3] | outcome [4] | outcome [5]

O=C(C[C@H]1C[C@@H]2c3cc(NS(=O)(=O)c4ccc(F)cc4)ccc3O[C@@H]2[C@@H](CO)O1)N1CCc2ccccc2C1
inactive: outcome [1] | outcome [2] | outcome [6] | outcome [3] | outcome [4]

COc1cccc(C#Cc2ccc([C@H]3[C@@H](CO)N(C(=O)C4CCCCC4)[C@H]3C#N)cc2)c1
inactive: outcome [1] | outcome [2] | outcome [6] | outcome [3] | outcome [5]

COc1cccc(C#Cc2ccc([C@H]3[C@@H](CO)N(C(=O)c4ccccn4)[C@H]3C#N)cc2)c1
inactive: outcome [1] | outcome [2] | outcome [3] | outcome [4]

COc1ccc(NC(=O)Nc2ccc3c(c2)C(=O)N([C@H](C)CO)C[C@H](C)[C@H](CN(C)Cc2ccc(C(F)(F)F)cc2)OCCCC[C@H](C)O3)cc1
inactive: outcome [1] | outcome [2] | outcome [3] | outcome [4]

N#C[C@@H]1[C@@H](c2ccc(C#Cc3ccccc3F)cc2)[C@H](CO)N1C(=O)C1CCCCC1
inactive: outcome [1] | outcome [2] | outcome [7] | outcome [4]

C[C@H](CO)N1C[C@H](C)[C@H](CN(C)Cc2ccc3c(c2)OCO3)OCCCC[C@H](C)Oc2ccc(NC(=O)Nc3ccc(C(F)(F)F)cc3)cc2C1=O
inactive: outcome [1] | outcome [2] | outcome [6] | max activity [8] -20.3% [at 0.26 µM, active compounds read low] | outcome [3] | outcome [4] | outcome [5]

O=C(C[C@@H]1C[C@@H]2c3cc(NS(=O)(=O)c4ccc(F)cc4)ccc3O[C@@H]2[C@@H](CO)O1)NCc1ccc(Oc2ccccc2)cc1
inactive: outcome [1] | outcome [2] | outcome [6] | outcome [3]

COc1ccc(NC(=O)N2CCCCN3[C@H](C2)[C@@H](c2ccc(C#Cc4ccccc4)cc2)[C@@H]3CO)cc1
inactive: outcome [1] | outcome [2] | outcome [6] | outcome [3] | outcome [4]

C[C@H](CO)N1C[C@H](C)[C@@H](CN(C)Cc2ccc(C(F)(F)F)cc2)Oc2ccc(NS(=O)(=O)c3ccc(Cl)cc3)cc2CC1=O
inactive: outcome [1] | outcome [2] | outcome [3] | outcome [4]

C[C@@H]1CN([C@H](C)CO)C(=O)c2cc(NS(=O)(=O)c3ccccc3)ccc2O[C@@H](C)CCCCO[C@H]1CN(C)Cc1ccc(C(F)(F)F)cc1
inactive: outcome [1] | outcome [2] | outcome [7] | outcome [4]

Cn1cnc(S(=O)(=O)N2C[C@@H]3N[C@H](C2)C3c2ccc(-c3ccccc3F)cc2)c1 (stereo partly drawn)
inactive: outcome [1] | outcome [2] | outcome [7] | outcome [4]

COc1ccc(S(=O)(=O)N(C)C[C@@H]2Oc3ccc(NC(=O)Nc4ccc(C(F)(F)F)cc4)cc3CC(=O)N([C@H](C)CO)C[C@@H]2C)cc1
inactive: outcome [1] | outcome [2] | outcome [7] | activity change, negative = cytotoxicity [4] -15.3% [at 8 µM]

Cc1ccc(S(=O)(=O)Nc2ccc3c(c2)C(=O)N([C@H](C)CO)C[C@@H](C)[C@@H](CN(C)Cc2ccc(C(F)(F)F)cc2)OCCCC[C@H](C)O3)cc1
inactive: outcome [1] | outcome [2] | outcome [7] | outcome [3] | outcome [5]

Cc1ccc(S(=O)(=O)Nc2ccc3c(c2)C(=O)N([C@H](C)CO)C[C@@H](C)[C@H](CN(C)Cc2ccc(C(F)(F)F)cc2)OCCCC[C@H](C)O3)cc1
inactive: outcome [1] | outcome [2] | outcome [3]

COc1ccc(S(=O)(=O)Nc2ccc3c(c2)C(=O)N([C@@H](C)CO)C[C@@H](C)[C@H](CN(C)Cc2ccc(C(F)(F)F)cc2)OCCCC[C@H](C)O3)cc1
inactive: outcome [1] | outcome [2] | outcome [6] | max activity [8] -37.4% | outcome [3] | outcome [4] | outcome [5]

O=C1CN(S(=O)(=O)Cc2ccccc2)C[C@H]2[C@H](c3ccc(C#Cc4ccc(F)cc4)cc3)[C@H](CO)N12
inactive: outcome [1] | outcome [2] | outcome [6] | outcome [3] | outcome [4] | outcome [5]

COc1ccc(CN(C)C[C@@H]2OCCCC[C@H](C)Oc3ccc(NC(=O)Nc4ccc(C(F)(F)F)cc4)cc3C(=O)N([C@@H](C)CO)C[C@H]2C)cc1
inactive: outcome [1] | outcome [2] | outcome [6] | outcome [3]

COc1ccccc1C#Cc1ccc([C@H]2[C@H](C#N)N(C(=O)C3CCC3)[C@H]2CO)cc1
inactive: outcome [1] | outcome [2] | outcome [6] | outcome [4]

C[C@H](CO)N1C[C@H](C)[C@@H](CN(C)Cc2ccc(C(F)(F)F)cc2)OCCCC[C@H](C)Oc2ccc(NS(=O)(=O)c3ccc(F)cc3)cc2C1=O
inactive: outcome [1] | outcome [2] | outcome [3] | outcome [5]

Cc1ccc2nc(-c3ccc(Br)cc3)cn2c1
inactive: outcome [1] | outcome [2] | outcome [9] | outcome [10]

O=C(C1CC1)N1C[C@@H]2N[C@H](C1)C2c1ccc(-c2cccc(F)c2)cc1 (stereo partly drawn)
inactive: outcome [1] | outcome [2] | outcome [7] | outcome [4]

COc1ccc(S(=O)(=O)N(C)C[C@@H]2OCCCC[C@H](C)Oc3ccc(NS(=O)(=O)c4ccc(Cl)cc4)cc3C(=O)N([C@H](C)CO)C[C@@H]2C)cc1
inactive: outcome [1] | outcome [2] | outcome [6] | outcome [3] | outcome [4] | outcome [5]

COc1ccc(S(=O)(=O)Nc2ccc3c(c2)C(=O)N([C@H](C)CO)C[C@H](C)[C@@H](CN(C)S(=O)(=O)c2ccc(Cl)cc2)OCCCC[C@H](C)O3)cc1
inactive: outcome [1] | outcome [2] | outcome [3]

COc1ccccc1S(=O)(=O)N(C)C[C@H]1Oc2cc(C#CCC3CCCC3)ccc2S(=O)(=O)N([C@@H](C)CO)C[C@H]1C
inactive: outcome [1] | outcome [2] | outcome [6] | max activity [8] 9.23% [at 16 µM, active compounds read low] | outcome [3] | outcome [4] | outcome [5]

OC(c1cc(-c2ccc(C(F)(F)F)cc2)nc(C(F)(F)F)c1)C1CCCCN1 (stereo not drawn)
inactive: outcome [1] | outcome [11]

COc1cccc(N2CCN(c3ncnc4c3cnn4-c3ccc(C)cc3C)CC2)c1
inactive: outcome [1] | outcome [11]

C#CC(=O)N(c1ccc(OC)cc1OC)C(C(=O)NC1CCCC1)c1cccs1 (stereo not drawn)
inactive: outcome [1] | outcome [11]

Cc1ccc(C(=O)O/N=C(\N)c2ccccn2)cc1
inactive: outcome [1] | outcome [11]

COc1ccc(N(Cc2cc3cc(OC)ccc3[nH]c2=O)S(=O)(=O)c2ccc(NC(C)=O)cc2)cc1
inactive: outcome [1] | outcome [11]

COc1ccc(N2C(=O)CC(Sc3nnnn3-c3ccc(F)cc3)C2=O)cc1 (stereo not drawn)
inactive: outcome [1] | outcome [11]

Cc1nc2c(=O)n(C)c(=O)n(C)c2nc1Cl
inactive: outcome [1] | outcome [11]

CCOC(=O)c1c2c(n(Cc3ccccc3)c1C)C(=O)C(=O)c1ccccc1-2
inactive: outcome [1] | outcome [11]

Cc1cc(C)n(-c2nc(NCCN(C)C)c3c4c(sc3n2)CCCC4)n1
inactive: outcome [1] | outcome [11] | outcome [7]

CCOc1ccc(NC(=O)Nc2cccc(C(=O)O)c2)cc1
inactive: outcome [1] | outcome [11]

COc1ccc(/C=C2\CN(Cc3ccccc3)C/C(=C\c3ccc(OC)cc3OC)C2=O)c(OC)c1
inactive: outcome [1] | outcome [11]

CCC[C@@H](CN[C@@H](CNC)[C@H](C)CC)NCC1CCC(C(C)(C)C)CC1 (stereo partly drawn)
inactive: outcome [1] | outcome [11]

C=C1C(=O)[C@]23C[C@H]1CCC2[C@@]1(C)C(C[C@@H]3O)[C@](C)(C(=O)OC)CC[C@@H]1O (stereo partly drawn)
inactive: outcome [1] | outcome [11]
